Our source for the outcome and AC50 values is PubChem BioAssay (EPA / NIEHS).

What all share (conditions): mRNA level, 48 h; actives raise or lower the signal
Read-out in experiment [1]: Alkaline Phosphatase, Placental (ALPP) gene, ALPP (gene 250)
Nature of the experiment: LTEA_HepaRG_ALPP: Life Technologies and Expression Analysis (LTEA) Assay for Alkaline Phosphatase, Placental (ALPP) gene using HepaRG (AID 2283468). The essentials:
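qRT-PCR readout of ALPP mRNA (Fluidigm TaqMan), normalized to ACTB/GAPDH/POLR2A, after 48 h chemical exposure of HepaRG cells; 8-point half-log series, top 100 uM, 0.5% DMSO vehicle. Bidirectional curve fit versus DMSO baseline.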

Read-out in experiment [2]: Bcl-2 (BAD) gene, BAD (gene 572)
Nature of the experiment: LTEA_HepaRG_BAD: Life Technologies and Expression Analysis (LTEA) Assay for Bcl-2 (BAD) gene using HepaRG (AID 2283469). In outline:
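Differentiated HepaRG cells were exposed in duplicate in 0.5% DMSO for 48 h to eight-point half-log concentrations up to 100 uM. BAD mRNA was measured by Fluidigm TaqMan qRT-PCR, normalized to ACTB, GAPDH and POLR2A, and fitted bidirectionally against DMSO.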

Read-out in experiment [3]: Bcl-2 (BAX) gene, BAX (gene 581)
Nature of the experiment: LTEA_HepaRG_BAX: Life Technologies and Expression Analysis (LTEA) Assay for Bcl-2 (BAX) gene using HepaRG (AID 2283470). In outline:
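Differentiated human HepaRG cells, plated 48 h then switched to serum-free induction medium, were exposed 48 h to 8 half-log concentrations up to 100 uM in 0.5% DMSO; BAX mRNA measured by qRT-PCR, normalized to ACTB, GAPDH, POLR2A.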

Read-out in experiment [4]: adenosine kinase (ADK) gene, ADK (gene 132)
Nature of the experiment: LTEA_HepaRG_ADK: Life Technologies and Expression Analysis (LTEA) Assay for adenosine kinase (ADK) gene using HepaRG (AID 2283471). The essentials:
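ADK expression quantified by qRT-PCR, normalised to three housekeeping genes, after 48 h exposure of HepaRG cells to eight concentrations (top 100 uM, half-log steps, duplicate, 0.5% DMSO). Up- or down-regulation fitted relative to vehicle.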

Read-out in experiment [5]: Alpha-fetoprotein (AFP) gene, AFP (gene 174)
Nature of the experiment: LTEA_HepaRG_AFP: Life Technologies and Expression Analysis (LTEA) Assay for Alpha-fetoprotein (AFP) gene using HepaRG (AID 2283472). In outline: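 Human HepaRG cells plated 48 h, then switched to serum-free induction medium and exposed in duplicate for 48 h to 8-point half-log series from 100 uM in 0.5% DMSO. AFP mRNA by qRT-PCR, normalized to ACTB, GAPDH, POLR2A; bidirectional fit versus DMSO.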

Read-out in experiment [6]: BCL2L11 (gene 10018)
Nature of the experiment: LTEA_HepaRG_BCL2L11: Life Technologies and Expression Analysis (LTEA) Assay for Bcl-2 (BCL2L11) gene using HepaRG (AID 2283473). The essentials:
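HepaRG, 48 h exposure, 8-pt half-log series from 100 uM in 0.5% DMSO, duplicates; qRT-PCR (Fluidigm TaqMan) for BCL2L11, housekeeping-normalized; bidirectional curve fit relative to DMSO baseline.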

Read-out in experiment [7]: Apolipoprotein A-V (APOA5) gene, APOA5 (gene 116519)
Nature of the experiment: LTEA_HepaRG_APOA5: Life Technologies and Expression Analysis (LTEA) Assay for Apolipoprotein A-V (APOA5) gene using HepaRG (AID 2283474). The essentials: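 HepaRG, 48 h chemical exposure in serum-free induction medium, 8-pt half-log series (top 100 uM), 0.5% DMSO vehicle, duplicates. Readout: APOA5 mRNA by qRT-PCR, housekeeping-normalized; bidirectional fit vs DMSO baseline.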

Read-out in experiment [8]: Apoptosis regulator Bcl-2 (Homo sapiens) (UniProt P10415)
Nature of the experiment: LTEA_HepaRG_BCL2: Life Technologies and Expression Analysis (LTEA) Assay for Bcl-2 gene using HepaRG (AID 2283475). The essentials: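 Differentiated HepaRG cells in serum-free induction medium were exposed for 48 h to eight half-log concentrations up to 100 uM in 0.5% DMSO, in duplicate. BCL2 mRNA was quantified by TaqMan qRT-PCR normalised to ACTB, GAPDH and POLR2A, with bidirectional fitting versus DMSO.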

Read-out in experiment [9]: Caspase-3 (Homo sapiens) (UniProt P42574)
Nature of the experiment: LTEA_HepaRG_CASP3: Life Technologies and Expression Analysis (LTEA) Assay for cysteine-aspartic acid protease (CASP3) using HepaRG (AID 2283477). In outline: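 HepaRG, 48 h exposure, 8 conc. (top 100 uM, half-log steps, duplicate), 0.5% DMSO vehicle; qRT-PCR of CASP3 transcript, housekeeping-normalised (ACTB/GAPDH/POLR2A); bidirectional curve fit vs DMSO baseline.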

Read-out in experiment [10]: Cytochrome P450 (CYP24A1), CYP24A1 (gene 1591)
Nature of the experiment: LTEA_HepaRG_CYP24A1: Life Technologies and Expression Analysis (LTEA) Assay for Cytochrome P450 (CYP24A1) using HepaRG (AID 2283478). In outline:
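qRT-PCR read-out: CYP24A1 transcript levels normalized to three housekeeping genes, bidirectional curve fits against 0.5% DMSO baseline. Human HepaRG cells treated 48 h with chemicals at eight concentrations from 100 uM in half-log steps.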

Read-out in experiment [11]: Cytochrome P450 (CYP1A2), CYP1A2 (gene 1544)
Nature of the experiment: LTEA_HepaRG_CYP1A2: Life Technologies and Expression Analysis (LTEA) Assay for Cytochrome P450 (CYP1A2) using HepaRG (AID 2283479). The essentials:
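HepaRG, 48 h exposure, top 100 uM, half-log 8-pt, 0.5% DMSO vehicle, duplicates. Readout: TaqMan qRT-PCR of CYP1A2 mRNA, housekeeping-normalized (ACTB/GAPDH/POLR2A). Gain/loss fit relative to DMSO baseline.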

Read-out in experiment [12]: cysteine-aspartic acid protease (CASP8), CASP8 (gene 841)
Nature of the experiment: LTEA_HepaRG_CASP8: Life Technologies and Expression Analysis (LTEA) Assay for cysteine-aspartic acid protease (CASP8) using HepaRG (AID 2283480). The essentials:
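Differentiated HepaRG cells in serum-free induction medium, 48 h exposure, eight-point half-log series from 100 uM in 0.5% DMSO, duplicates. CASP8 mRNA by qRT-PCR, normalized to ACTB, GAPDH, POLR2A; bidirectional fit versus DMSO.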

Read-out in experiment [13]: Cytochrome P450 (CYP2B6), CYP2B6 (gene 1555)
Nature of the experiment: LTEA_HepaRG_CYP2B6: Life Technologies and Expression Analysis (LTEA) Assay for Cytochrome P450 (CYP2B6) using HepaRG (AID 2283481). In outline: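 Read-out is CYP2B6 mRNA by TaqMan qRT-PCR, normalized to three housekeeping genes and fitted bidirectionally against 0.5% DMSO baseline. Human HepaRG cells received test chemicals for 48 h, top concentration 100 uM, half-log dilutions.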

Read-out in experiment [14]: Cytochrome P450 2C19 (Homo sapiens) (UniProt P33261)
Nature of the experiment: LTEA_HepaRG_CYP2C19: Life Technologies and Expression Analysis (LTEA) Assay for CYP2C19 using HepaRG (AID 2283482). In outline:
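HepaRG, 48 h chemical exposure, 8-pt half-log series from 100 uM in 0.5% DMSO, duplicates. Readout: CYP2C19 mRNA by TaqMan qRT-PCR, housekeeping-normalized. Bidirectional fit vs DMSO baseline; phenobarbital 1mM as induction control.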

Read-out in experiment [15]: CYP2C8 (gene 1558)
Nature of the experiment: LTEA_HepaRG_CYP2C8: Life Technologies and Expression Analysis (LTEA) Assay for CYP2C8 using HepaRG (AID 2283483). In outline:
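Differentiated HepaRG cells in serum-free induction medium exposed 48 h in duplicate to 8 half-log concentrations from 100 uM in 0.5% DMSO. CYP2C8 mRNA by qRT-PCR normalized to ACTB, GAPDH, POLR2A; bidirectional fit versus DMSO.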

Read-out in experiment [16]: CYP2C9 (gene 1559)
Nature of the experiment: LTEA_HepaRG_CYP2C9: Life Technologies and Expression Analysis (LTEA) Assay for CYP2C9 using HepaRG (AID 2283484). The essentials:
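Differentiated human HepaRG cells in serum-free induction medium were exposed 48 h to chemicals in 8-point half-log series from 100 uM (0.5% DMSO), in duplicate. CYP2C9 mRNA was measured by qRT-PCR, normalized to ACTB/GAPDH/POLR2A, with bidirectional fitting versus DMSO.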

Read-out in experiment [17]: CYP2E1 (gene 1571)
Nature of the experiment: LTEA_HepaRG_CYP2E1: Life Technologies and Expression Analysis (LTEA) Assay for CYP2E1 using HepaRG (AID 2283485). The essentials:
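HepaRG cells in serum-free induction medium exposed 48 h to test chemicals, 8 half-log concentrations up to 100 uM in 0.5% DMSO, duplicate. CYP2E1 mRNA by qRT-PCR, normalized to ACTB, GAPDH, POLR2A; bidirectional fit versus DMSO.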

Read-out in experiment [18]: CYP4A11 (gene 1579)
Nature of the experiment: LTEA_HepaRG_CYP4A11: Life Technologies and Expression Analysis (LTEA) Assay for CYP4A11 using HepaRG (AID 2283486). In outline: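 CYP4A11 transcript levels were quantified by TaqMan qRT-PCR after HepaRG human liver cells were treated for 48 hours with test chemicals (top 100 uM, half-log dilutions, 0.5% DMSO). Gain or loss of signal was fitted relative to DMSO.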

Read-out in experiment [19]: Cytochrome P450 3A4 (Homo sapiens) (UniProt P08684)
Nature of the experiment: LTEA_HepaRG_CYP3A4: Life Technologies and Expression Analysis (LTEA) Assay for CYP3A4 using HepaRG (AID 2283487). The essentials: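 Differentiated HepaRG cells, plated 48 h, then dosed 48 h in serum-free induction medium with 0.5% DMSO, 8 half-log concentrations up to 100 uM, duplicate. CYP3A4 mRNA by qRT-PCR, normalized to ACTB/GAPDH/POLR2A; bidirectional fit versus DMSO.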

Activity calls are given as the source filed them. How the source made its calls: active means hit-call score of the fitted dose curve at least 0.9, where 1 is the maximum; inactive means score below 0.9.

Chain of Cytochrome P450 2C19 (Homo sapiens) (P33261 whole entry, looked up): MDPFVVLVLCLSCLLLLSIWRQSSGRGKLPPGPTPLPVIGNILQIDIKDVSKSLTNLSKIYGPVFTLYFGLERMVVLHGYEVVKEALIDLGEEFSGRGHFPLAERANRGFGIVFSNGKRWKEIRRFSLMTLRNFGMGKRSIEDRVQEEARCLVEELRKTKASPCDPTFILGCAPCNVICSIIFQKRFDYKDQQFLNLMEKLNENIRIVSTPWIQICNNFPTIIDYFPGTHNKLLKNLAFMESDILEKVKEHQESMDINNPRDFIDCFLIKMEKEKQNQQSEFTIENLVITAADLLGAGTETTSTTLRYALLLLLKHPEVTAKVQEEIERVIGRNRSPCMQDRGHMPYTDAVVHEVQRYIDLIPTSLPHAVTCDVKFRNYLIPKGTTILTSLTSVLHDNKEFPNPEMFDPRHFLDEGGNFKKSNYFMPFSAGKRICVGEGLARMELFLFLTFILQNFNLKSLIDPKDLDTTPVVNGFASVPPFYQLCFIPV
Chain of Caspase-3 (Homo sapiens) (P42574 whole entry, looked up): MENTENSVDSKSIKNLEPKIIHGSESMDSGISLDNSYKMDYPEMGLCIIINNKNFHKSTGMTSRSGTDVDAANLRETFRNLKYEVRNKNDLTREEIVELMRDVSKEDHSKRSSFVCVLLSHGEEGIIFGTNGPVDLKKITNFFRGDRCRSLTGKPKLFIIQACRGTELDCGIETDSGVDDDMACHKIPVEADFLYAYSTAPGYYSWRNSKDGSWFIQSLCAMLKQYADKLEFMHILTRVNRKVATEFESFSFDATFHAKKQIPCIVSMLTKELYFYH
Chain of Cytochrome P450 3A4 (Homo sapiens) (P08684 whole entry, looked up): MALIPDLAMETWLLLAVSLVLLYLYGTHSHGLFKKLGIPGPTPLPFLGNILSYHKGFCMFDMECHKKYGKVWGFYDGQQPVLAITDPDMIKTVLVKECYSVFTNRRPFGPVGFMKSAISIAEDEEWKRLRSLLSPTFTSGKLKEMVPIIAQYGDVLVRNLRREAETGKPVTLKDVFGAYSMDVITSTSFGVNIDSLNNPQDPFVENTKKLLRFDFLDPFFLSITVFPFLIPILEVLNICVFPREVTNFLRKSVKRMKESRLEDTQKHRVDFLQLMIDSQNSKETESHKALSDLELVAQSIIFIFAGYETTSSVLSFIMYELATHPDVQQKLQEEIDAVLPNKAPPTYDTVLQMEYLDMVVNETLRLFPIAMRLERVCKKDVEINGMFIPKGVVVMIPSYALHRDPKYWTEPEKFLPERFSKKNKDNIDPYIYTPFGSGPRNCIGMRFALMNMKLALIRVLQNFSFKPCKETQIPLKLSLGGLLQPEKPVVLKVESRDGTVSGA
Chain of Apoptosis regulator Bcl-2 (Homo sapiens) (P10415 whole entry, looked up): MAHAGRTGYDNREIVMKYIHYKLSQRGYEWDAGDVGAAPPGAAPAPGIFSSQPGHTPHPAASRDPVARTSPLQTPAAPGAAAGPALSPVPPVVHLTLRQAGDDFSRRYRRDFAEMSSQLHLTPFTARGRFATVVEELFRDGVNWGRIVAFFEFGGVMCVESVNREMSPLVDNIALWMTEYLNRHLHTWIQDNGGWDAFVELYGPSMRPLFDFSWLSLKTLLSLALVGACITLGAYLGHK

For `Cc1ccc(O)c(C)c1`, the call in experiment [1], in experiment [2], in experiment [3], in [4], in experiment [5] and in [6] was inactive. Besides, the outcome in experiment [7], in experiment [8], in [9], in [10], in experiment [11] and in experiment [12] was inactive. Also, the compound was classed as inactive in [13], in experiment [14], in experiment [15], in [16], in [17] and in experiment [18]. The outcome in experiment [19] was inactive.
The AC50 is the concentration giving half of the maximal activity seen. Regarding `COc1ccc(O)c(C(C)(C)C)c1`, the compound was called inactive in experiment [1], in [2], in [3], in experiment [4], in experiment [5] and in [6]. In addition, the compound was classed as inactive in [7], in [8], in experiment [9], in experiment [10], in experiment [11] and in experiment [12]. In addition, the compound was classed as inactive in experiment [13], in experiment [14], in [15], in experiment [16], in [17] and in experiment [18]. In experiment [19], the AC50 is 66.4 µM (active).
Consider `c1ccc(-c2ccccc2)cc1`, for which the compound was called inactive in experiment [1], in [2], in [3], in experiment [4], in experiment [5] and in experiment [6]. The call in experiment [7], in experiment [8], in experiment [9], in experiment [10], in experiment [11] and in experiment [12] was inactive. Moreover, the call in experiment [13], in experiment [14], in experiment [15], in experiment [16], in experiment [17] and in experiment [18] was inactive. Moreover, the compound was classed as inactive in experiment [19].
For `CCCCCCCCOC(=O)c1ccccc1C(=O)OCCCCCCCC`, the compound was called inactive in experiment [1], in experiment [2], in [3], in [4], in experiment [5] and in experiment [6]. The call in [7], in [8], in experiment [9], in experiment [10], in experiment [11] and in experiment [12] was inactive. The outcome in experiment [14], in experiment [15], in experiment [16], in experiment [17], in [18] and in experiment [19] was inactive. Besides, the half-maximal activity concentration (AC50) in experiment [13] is 16.3 µM (active).
